Measured values reported in PubChem BioAssay AID504847 (National Center for Advancing Translational Sciences (NCATS), 2011).
The whole screen tested about 400,000 compounds, of which about 3,700 (0.93%) were called active. Inconclusive results (about 3%) are left out. This excerpt belongs to a sample that is enriched for actives. Unmarked numbers belong to inactive results. The call rests on the fitted dose curve; in most records, active means well fitted inhibition curve with a large enough effect; inconclusive means small, poorly fitted or top-dose-only effect, or another doubt; inactive means no such curve, though single readings can be large or run the other way.

Target: Vitamin D3 receptor (Homo sapiens) (UniProt P11473)
Assay: Inhibitors of the vitamin D receptor (VDR): qHTS
Settings: VDR-SRC2-3 peptide fluorescence polarization, 2 h; max response, negative = inhibition: active compounds read low
In short: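 Measured by FP: displacement of SRC2-3 coactivator peptide from VDR by library compounds, following a two-hour ambient incubation.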
On the % scale 0 is the no-effect control and ±100 the full control effect; potency means the concentration at half of the fitted maximal effect.

Chain of Vitamin D3 receptor (Homo sapiens) (P11473 whole entry, looked up): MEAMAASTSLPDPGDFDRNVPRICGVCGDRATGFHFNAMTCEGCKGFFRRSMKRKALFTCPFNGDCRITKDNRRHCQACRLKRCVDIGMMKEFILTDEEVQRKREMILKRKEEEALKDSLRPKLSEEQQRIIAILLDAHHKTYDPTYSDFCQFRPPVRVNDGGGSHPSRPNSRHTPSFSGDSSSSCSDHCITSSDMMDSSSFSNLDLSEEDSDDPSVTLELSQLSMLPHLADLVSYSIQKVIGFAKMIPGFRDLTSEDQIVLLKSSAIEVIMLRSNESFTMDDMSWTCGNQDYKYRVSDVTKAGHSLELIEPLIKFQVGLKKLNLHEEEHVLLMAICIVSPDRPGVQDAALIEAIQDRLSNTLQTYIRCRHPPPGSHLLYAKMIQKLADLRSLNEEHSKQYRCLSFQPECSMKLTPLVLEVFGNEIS

In order of rising max response, negative = inhibition:
1. Cc1ccc(-c2nc3cccc(C)n3c2Nc2ccc3c(c2)OCCO3)cc1  -25.9%
2. Cn1c(=O)[nH]c(=O)c2c1nc(NCCc1ccccc1)n2Cc1ccc(F)cc1  -22.7%
3. Cc1cccc(NC(=O)CSc2nc(-c3ccco3)cc(C(F)(F)F)n2)c1C  -20.2%
4. O=C1NC(c2ccc(-c3ccccc3[N+](=O)[O-])o2)C(C(=O)c2ccc(Cl)cc2)C(O)(C(F)(F)F)N1 (stereo unspecified)  -20.1%
5. Cc1nnc(Sc2nc3c(c(=O)[nH]c(=O)n3C)n2Cc2ccccc2)s1  -19.6%
6. CCOC(=O)c1cc2c(=O)n3ccccc3nc2n(CCCOC)c1=NC(=O)C(C)(C)Oc1ccc(Cl)cc1  -19.6%
7. COc1ccc(-c2nc3nc(C)cc(C)n3c2Nc2c(C)cccc2C)cc1  -18.2%
8. O=C(Nc1ccc(N2CCOCC2)cc1)c1ccc(-c2ccccc2[N+](=O)[O-])o1  -16.6%
9. O=C(O)c1ccccc1/C=N/Nc1ccc(S(=O)(=O)Nc2ccc(Cl)cc2)cc1[N+](=O)[O-]  -16.1%
10. Cc1cc(NC(=O)c2ccc(-c3ccc(Cl)cc3)o2)cc(-c2nc3ncccc3o2)c1O  -16%
11. COc1ccc(N=Nc2c(-c3ccc(OC)cc3)[nH]oc2=O)cc1  -12%
12. Cc1cc(C)c(NC(=O)c2cc3sc(Cl)cc3n2C)c(C)c1  -11%
13. COc1ccc(CNC(=O)CSc2nc3ccccc3nc2Cc2ccccc2)cc1  -10.7%
14. CC(C)(C)c1ccc(S(=O)(=O)Nc2ccc(O)c(Sc3nc4ccccc4s3)c2)cc1  -10.5%
15. Nc1ccc2c(c1)C(=Cc1cccnc1)c1ccccc1-2  -7.1%
16. CC(C)c1ccc(S(=O)(=O)Nc2ccc(O)c(Sc3nc4ccccc4s3)c2)cc1  -4.7%
17. O=C1c2ccccc2C(=O)N1c1ccc(S(=O)(=O)N2CCOCC2)c2ccccc12  -4.23%
18. CC(C)c1ccc(C2C(C#N)=C(N)Oc3c2oc(CO)cc3=O)cc1 (stereo unspecified)  -3.81%
19. Cc1ccc(-n2cnc3cc(C(=O)NCCC4=CCCCC4)ccc32)cc1Cl  -3.42%
20. CC(NC(=O)c1cc2c(=O)n3ccccc3nc2n(C(C)C)c1=N)c1ccccc1 (stereo unspecified)  -2.71%
21. CC1=Nc2cc(C(=O)N3CCC(C)CC3)ccc2Sc2ccc(Cl)cc21  -2.31%
22. CCc1ccccc1OCCSc1nc(-c2cccs2)nc2cc(=O)[nH]n12  -2.15%
23. COc1ccc(-c2onc(C)c2C)cc1S(=O)(=O)NCC1CCN(Cc2cccc(F)c2)CC1  -0.795%
24. Cc1ccc(C2=C/C(=C\c3cccnc3)C(=O)O2)cc1  -0.781%
25. Cc1ccc2nc(/C(C#N)=C/c3ccc(-c4ccc(C(=O)OC(C)C)cc4)o3)[nH]c2c1  -0.457%
26. COc1ccc(CNc2nc(-c3ccc(Cl)cc3)nn2S(=O)(=O)c2ccc(C)cc2)cc1  -0.454%
27. O=C1CC(c2ccccc2)CC2=C1C(c1ccco1)n1nc(C(F)(F)F)nc1N2 (stereo unspecified)  -0.088%
28. CC1OC(OCC2OC(Oc3c(-c4ccc(O)c(O)c4)oc4cc(O)cc(O)c4c3=O)C(O)C(O)C2O)[C@@H](O)C(O)C1O (stereo partly specified)  -0.0788%
29. CC(=O)c1cc(-c2ccccc2)[nH]c1N1CCCC1  0%
30. C[C@H]1CCC[C@@]2(C)CCCC[C@]12O  0.107%
31. O=C(CN1CCC(O)(c2ccccc2)CC1)Nc1ccc2c(c1)OCCO2  0.904%
32. O=c1[nH]c2ccccc2s1  1.06%
33. CCOC(=O)c1cccc(NS(=O)(=O)c2cc(-c3cnc(C)o3)ccc2OC)c1  1.33%
34. COc1cc(OC)cc(C(=O)NCCc2csc3nc(-c4ccccc4F)nn23)c1  1.56%
35. CCn1c(SCC(=O)Nc2sc(C)c(C)c2C#N)nnc1C1CC1  1.75%
36. COc1cc(NC(=O)c2noc3c2CSc2ccccc2-3)cc(OC)c1OC  1.93%
37. Cc1ccc(-c2cc(-c3coc4ccccc4c3=O)c3c(n2)-c2cc(Cl)ccc2OC3)cc1  2.47%
38. COC(=O)c1c(C)oc2ccc(N(C(=O)Oc3ccccc3)S(=O)(=O)c3ccccc3)cc12  2.55%
39. COc1ccc(-c2nc(Cn3c(=O)cc(C)c4c(C)nn(-c5ccccc5)c43)c(C)o2)c(OC)c1  3.2%
40. Cc1cccc(OCCSc2nc3ccc(NC(=O)COc4ccccc4C)cc3s2)c1  4.41%
41. COc1ccc(S(=O)(=O)Nc2ccccc2C(=O)N2CCCC2)cc1C  4.61%
42. CCCN(CCC)CCCNC(=O)Cn1cc2c(n1)-c1c(oc(C(=O)N3CCCC3)c1C)CC2  4.81%
43. Cc1ccc(NC(=O)CSc2nc3c([nH]c4ccccc43)c(=O)n2-c2ccccc2)cc1Cl  5.44%
44. COC1=CC(=O)OC(c2ccc(OC)cc2)C1 (stereo unspecified)  6.19%
45. COc1ccc(NC(=O)c2sc3nc[nH]c(=O)c3c2C)cc1  6.76%
46. CCC1(c2ccccc2)NC(=O)N(CC(=O)c2ccc3c(c2)OCO3)C1=O (stereo unspecified)  7.42%
47. CC(=O)Oc1ccc(N(C(C)=O)S(=O)(=O)c2ccc3ccccc3c2)cc1Br  7.52%
48. c1ccc(Cn2nnc3c(N4CCCCC4)ncnc32)cc1  7.87%
49. Cc1cccc(C)c1NC(=O)NC1=CCCN1C  8.2%
50. CC1CCN(C(=O)c2ccc3c(c2)NC(=O)CN3)CC1  8.33%
51. NCCCNCCCCN(CCCN)/[N+]([O-])=N/O  8.85%
52. Cc1oc2ncnc(N3CCOCC3)c2c1C(=O)NCCc1ccccc1  9.03%
53. Cc1ccc(SCC(=O)N2CCN(c3ccc(F)cc3)CC2)cc1  9.21%
54. O=C(NCCCc1ccccc1)c1ccc2c(c1)sc1nc(-c3ccc(F)cc3)cn12  9.26%
55. CCOC(=O)c1ccc(CN(Cc2ccccc2)S(=O)(=O)c2ccc(Cl)cc2)cc1  9.71%
56. Cc1ccc(-n2c(=O)c3cccnc3n2CC(=O)Nc2ccccc2C(F)(F)F)cc1C  10.3%
57. Oc1c(C(c2ccccc2Cl)N2CCOCC2)sc2nc(-c3ccco3)nn12 (stereo unspecified)  10.6%
58. CCCN(CCC)CCCNC(=O)Cn1ncc2c3ccccc3n(Cc3ccccc3)c2c1=O  11.1%
59. O=C(CSc1nnnn1C1CCCC1)N1CCCCC1  12.7%
60. COc1cc(C(=O)N2CCN(c3ccc(Nc4ccc(C)cc4)nn3)CC2)cc(OC)c1OC  13.1%
61. COc1ccc(OC)c(-c2noc(N3CCN(c4cc(Cl)ccc4C)CC3)n2)c1  13.2%
62. COc1ccc2c(c1)c(N1CCCC1=O)c(C(=O)Nc1ccccc1C(F)(F)F)n2C  13.2%
63. CCOC(=O)c1c(S(=O)(=O)N2CCCC(C(=O)NCc3cccc(C)c3)C2)c(C)n(C)c1C (stereo unspecified)  14.2%
64. CC(Sc1nnnn1C)C(=O)NC(=O)NC1CCCCC1 (stereo unspecified)  15%
65. COc1cc(Nc2nc(-c3ccc(OC)c(OC)c3)nc3ccccc23)cc(OC)c1  19%
66. Cc1cc(C)nc(NS(=O)(=O)c2ccc(NC(=O)c3cc(=O)c4ccc(C)c(C)c4o3)cc2)n1  19.7%
67. COc1cc(C(=O)NCCS(=O)(=O)N2CCN(c3ccccc3)CC2)cc(OC)c1OC  22.4%

With `CCOC(=O)c1sc(NC(=O)CSc2nc(C)cc(C(F)(F)F)n2)c(C#N)c1C` the Potency was 28.2 µM (active).
`CN(Cc1ccco1)c1cc(-c2ccccc2C(F)(F)F)ncn1` was tested, and the Potency was 39.8 µM (active).
With `Cn1c(=O)[nH]c(=O)c2c1[nH]c(=S)n2Cc1ccccc1` the Potency was 89.1 µM (active).
In the case of `O=C(CCN1CCc2ccccc2C(O)(c2ccccc2)C1)c1ccc2c(c1)OCCO2` (stereo unspecified), the Potency is reported as 35.5 µM (active).
In the case of `CC(Sc1nnnn1C1CCCCC1)C(=O)O` (stereo unspecified), the Potency is reported as 79.4 µM (active).
`FC(F)(F)C1CCCN(c2nsc3ccccc23)C1` (stereo unspecified) was tested, and the Potency was 20 µM (active).
In the case of `CC(=O)N(C1=C(Cl)C(=O)c2ccccc2C1=O)c1ccc(C(=O)O)cc1`, the Potency is reported as 7.08 µM (active).
For `CC(=O)Oc1c2c(c3c(c1CC=C(C)C)O[C@@]14C(=CC5CC1C(C)(C)OC4(C/C=C(\C)C(=O)O)C5=O)C3=O)OC(C)(CCC=C(C)C)C=C2` (stereo partly specified), the Potency was 3.16 µM (active).
With `O=[N+]([O-])c1c(NCCO)cc(Sc2nc3ccccc3s2)c2nonc12` the Potency was 14.1 µM (active).
In the case of `Oc1c(C(c2ccccn2)N2CCOCC2)ccc2cccnc12` (stereo unspecified), the Potency is reported as 17.8 µM (active).
`Nc1ccc2[nH]c(=S)sc2c1` was tested, and the Potency was 28.2 µM (active).
In the case of `COc1ccc(N=C2C=CC(=O)O2)cc1`, the Potency is reported as 79.4 µM (active).
In the case of `O=C1NN(c2ccccc2)C(=O)/C1=C/c1ccc(-c2cccc(C(=O)O)c2)o1`, the Potency is reported as 89.1 µM (active).
`CC1=NN(c2ccc(Cl)c(C(=O)O)c2)C(=O)/C1=C/c1ccc(-c2ccccc2[N+](=O)[O-])o1` was tested, and the Potency was 50.1 µM (active).
With `Cc1ccc(CSCC2Nc3ccc(C(=O)N4CCN(c5ccc(F)cc5)CC4)cc3NC2=O)cc1` (stereo unspecified) the Potency was 79.4 µM (active).
`CC(C)c1ccc(C2CC(=O)N3CN(C4CCCCC4)CSC3=C2C#N)cc1` (stereo unspecified) was tested, and the Potency was 14.1 µM (active).
With `CC(=O)N(c1ccc2oc(=O)sc2c1)S(=O)(=O)c1ccc(C)cc1` the Potency was 70.8 µM (active).
`COc1ccc(Br)cc1/C=N/Nc1ccc(S(=O)(=O)Nc2ccccc2C(=O)O)cc1[N+](=O)[O-]` was tested, and the Potency was 79.4 µM (active).
With `Cc1ccccc1C1=N/C(=C/c2cccnc2)C(=O)O1` the Potency was 70.8 µM (active).
